Efflux pump mplx – inhibitors of Candida antifungal efflux pumps expressed in yeast; 330,000 compounds, 0.44% hits; AID 485275; inhibition, % at 10 µM; S. cerevisiae Candida pump triplex, Nile Red efflux;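 active means plate passing quality check with inhibition over a set limit, or well fluorescence over plate mean plus 4 SD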;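 further: Nile Red retained in pooled yeast measured as flow cytometry median fluorescence; higher means more Nile Red kept so more efflux inhibition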
MEP2 TOR yeast – yeast TOR pathway MEP2-GFP modulation; GFP response vs DMSO, % at 10 µM; 330,000 compounds, 0.51% hits; S. cerevisiae MEP2-GFP strain, flow cytometry GFP, 3 h; 100% = DMSO control level; AID 2016;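 active means GFP response versus DMSO above a set limit, roughly screen mean plus 3 SD, cut at about 180% in these data; inconclusive means fewer than 70 cells counted for a yeast strain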;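 further: median GFP fluorescence of the barcode-gated MEP2-GFP cells per well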
AGP1 TOR yeast – modulators of TOR pathway AGP1-GFP in S. cerevisiae | 320,000 compounds, 0.02% hits | S. cerevisiae AGP1-GFP multiplex flow cytometry, 3 h; GFP as percent of DMSO wells | AID 2066 | GFP response vs DMSO, % at 10 µM;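 active means GFP response relative to DMSO above a set limit, near screen average plus 3 SD, cut at about 150% in these data; inconclusive means fewer than 70 cells counted for the yeast strain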;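 further: median GFP channel fluorescence of the gated AGP1 strain per well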
LAP4 TOR yeast – yeast TOR pathway LAP4-GFP modulation; S. cerevisiae LAP4-GFP multiplex, flow cytometry GFP, 3 h; median GFP as percent of DMSO wells; GFP response vs DMSO, % at 10 µM; 320,000 compounds, 0.34% hits;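 active means GFP response vs DMSO above a set limit, about the screen mean plus 3 SD, cut at about 150% in these data; inconclusive means under 70 cell events counted for the yeast strain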
RPL19A-GFP yeast – yeast TOR pathway RPL19A-GFP modulation | 330,000 compounds, 0.3% hits | AID 2025 | percent response vs DMSO, % at 10 µM | S. cerevisiae RPL19A-GFP strain, flow cytometry, 3 h; hits give low values;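 active means percent response vs DMSO below 50%; inconclusive means fewer than 70 events counted for the yeast strain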;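 further: median channel GFP fluorescence of the barcoded RPL19A-GFP strain; lower means less RPL19A-GFP as with rapamycin TOR inhibition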
CIT2-GFP yeast – yeast TOR pathway CIT2-GFP modulation; S. cerevisiae CIT2-GFP strain, flow cytometry, 3 h; 100 means same as DMSO wells; GFP response vs DMSO, % at 10 µM; 320,000 compounds, 0.065% hits; AID 2029;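 active means GFP response relative to DMSO above a set limit, near the screen mean plus 3 SD, cut at about 150% in these data; inconclusive means Fewer than 70 cells measured for a yeast strain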;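 further: ratio of well median GFP fluorescence to mean of DMSO wells on the plate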
Hits are given with their value; i = inactive; ? = inconclusive; nt = no result given; [ ] = another dose, or the depositor's remark. Sampled rows, rich in hits. Any-hit rate of the full collection: about 1.3%.

SMILES	Efflux pump mplx	MEP2 TOR yeast	AGP1 TOR yeast	LAP4 TOR yeast	RPL19A-GFP yeast	CIT2-GFP yeast
O=C(CN1C(=O)S/C(=C\c2cccc(Cl)c2)C1=O)NCCCn1ccnc1	i	707[may fluoresce violet]	?	i	50[may fluoresce violet]	?
O=C(Nc1c2ccccc2nc2ccccc12)C(Cl)(Cl)Cl	i	i	i	i	45.6	i
Cn1c(=O)c2c(nc(Br)n2Cc2ccccc2Cl)n(C)c1=O	i	i	i	i	i	i
Cc1ccc(/C=N\NC(=O)C2CN(S(=O)(=O)c3ccccc3)CCN2S(=O)(=O)c2ccccc2)cc1 (stereo not given)	i	204[may fluoresce violet]	?	i	24[may fluoresce violet]	?
O=C(CCNc1ccc(F)cc1)c1ccco1	i	276[may fluoresce violet]	i	i	44[may fluoresce violet]	?
Cc1ccc2c(c1)nnn2C1CCN(S(=O)(=O)c2ccc(C(=O)N3CC(C)CC(C)C3)cc2)CC1 (stereo not given)	i	317.5[may fluoresce violet]	?	i	29.7[may fluoresce violet]	?
CC1=C(C(=O)NCc2ccccc2)C(c2cccnc2)n2ncnc2N1 (stereo not given)	i	i	i	i	i	i
COCCN1C(=O)c2ccccc2C(C(=O)NCCN(C)C)C1c1ccc(F)cc1 (stereo not given)	i	464.4[may fluoresce violet]	i	i	i	?
O=C(Nc1ccc2c(c1)OCO2)c1ccc([N+](=O)[O-])cc1[N+](=O)[O-]	i	220[may fluoresce violet]	i	i	i	?
Cc1cc2c(c(=O)o1)C(CCC1CCCCC1)C(C#N)=C(N)O2 (stereo not given)	i	i	i	i	i	i
Cc1nnc(N2CCCC(C(=O)NCc3ccc(OC(C)C)cc3)C2)c2nn(-c3ccccc3)c(C)c12 (stereo not given)	i	253[may fluoresce violet]	?	i	48[may fluoresce violet]	?
COc1ccc(C2Nc3ccc4ccccc4c3-c3c2c(=O)oc2ccccc32)cc1 (stereo not given)	1.7	i	i	i	i	i
C/C(Cl)=C/CN1C(=O)C2C3C=CC(C3)C2C1=O (stereo not given)	i	247[may fluoresce violet]	?	i	25[may fluoresce violet]	?
Cc1ccccc1OCC(=O)NCC(c1cccs1)N1CCOCC1 (stereo not given)	i	i	i	i	i	i
O=C(CN1C(=O)/C(=C\C=C\c2ccccc2)SC1=S)Nc1ccc(F)cc1	i	i	i	i	i	i
CC(Oc1ccc(Cl)cc1)C(=O)Nc1ccc(S(=O)(=O)N2CCOCC2)cc1 (stereo not given)	i	275[may fluoresce violet]	i	i	i	?
Cc1ccc(C(=O)NCCc2sc(C)nc2C)cc1	i	222.2[may fluoresce violet]	?	i	31.1[may fluoresce violet]	?
NS(=O)(=O)c1ccc(CCNC(=O)c2ccc(OCC3CCCO3)cc2)cc1 (stereo not given)	i	i	i	i	i	i
O=C(c1cc(NC(=O)C23CC4CC(CC(C4)C2)C3)cc(NC(=O)C23CC4CC(CC(C4)C2)C3)c1)N1CCCCC1	1.1	i	i	i	i	i
CC(C)CNC(=O)c1nc(-c2ccccc2)n(-c2ccccc2)n1	i	515[may fluoresce violet]	?	i	20[may fluoresce violet]	?
O=C1Nc2ccccc2C1(O)c1ccccc1O (stereo not given)	i	?	?	?	30.6[may fluoresce violet]	?
Cc1nc2ccc(Br)cn2c1C(=O)N/N=C\c1ccccc1Cl	i	247.8	i	i	i	i
CNc1cc(CSC)nc(SCc2ccc(Cl)cc2Cl)n1	i	i	i	164	i	i
COc1ccc(C(=O)N/N=C/c2ccc(OC)c(COc3ccccc3)c2)cc1	i	i	i	i	i	i
CN(C(=O)COC(=O)c1ccc(Br)c(S(=O)(=O)N2CCOCC2)c1)C1CCCCC1	i	i	i	i	i	i
SMILES	Efflux pump mplx	MEP2 TOR yeast	AGP1 TOR yeast	LAP4 TOR yeast	RPL19A-GFP yeast	CIT2-GFP yeast
CCCCn1c(SCC(=O)c2ccc3c(c2)NC(=O)CO3)nc2cc(S(N)(=O)=O)ccc21	i	i	i	i	i	i
N#Cc1ccccc1Sc1ccccc1C(=O)OCC(=O)N1CCN(C(=O)c2ccco2)CC1	i	207.0[may fluoresce violet]	?	i	14.7[may fluoresce violet]	?
CC(CCc1ccccc1)N1CCN(C)CC1 (stereo not given)	i	i	i	i	i	i
O=C(O)c1ccc(/C=C2/SC(=S)N(Cc3ccccc3)C2=O)cc1	i	i	i	i	i	i
COc1ccccc1C1c2ccc3ccccc3c2Oc2ncn(CCCO)c(=N)c21 (stereo not given)	i	352.5[may fluoresce violet]	?	i	24.2[may fluoresce violet]	?
CCCCC[C@H](O)/C=C/[C@@H]1[C@@H](CCCCCCC(=O)O)[C@@H](O)C[C@H]1O	i	i	i	175.3	i	i
Cc1ccc(-n2nc(C)c3c(C)c(CCC(=O)O)c(C)nc32)cc1C	i	i	i	i	i	i
CCOC(=O)c1sc(-c2cccc(C(F)(F)F)c2)nc1O	i	i	i	i	i	i
O=C(NCc1ccccc1Cl)C1CCN(S(=O)(=O)c2cccs2)CC1	i	205[may fluoresce violet]	?	i	42[may fluoresce violet]	?
CC(=O)N1CC2(NC(=O)c3ccccc3N2)c2ccccc21 (stereo not given)	i	i	i	i	i	i
O=c1[nH]c2c(=O)[nH]cnc2nc1-c1ccccc1	i	204	nt	nt	i	nt
O=C(NCCN1CCOCC1)c1ccc(CS(=O)(=O)Cc2ccccc2F)o1	i	192	i	i	i	i
CCOCCCNC(=O)/C(C#N)=C/c1ccc(-c2ccc(S(=O)(=O)N3CCOCC3)cc2)o1	i	i	i	i	i	i
CCOC(=O)C(=NCCCN(C)C)NNc1ccc(Br)cc1	i	i	i	i	i	i
COc1ccc(-c2cc(C)no2)cc1S(=O)(=O)Nc1cccc(CN2CCCC2)c1	i	i	i	i	i	i
Cc1ccc2nc(-c3ccccc3)cn2c1	i	i	i	i	i	i
COc1c(OC)c2[nH]c(=O)cc3c4ccccc4n(c1=O)c23	i	364.9[may fluoresce violet]	?	i	17.6[may fluoresce violet]	?
O=c1cc(-c2c(F)c(F)c(F)c(F)c2F)oc2ccccc12	i	i	i	i	i	i
CCOC(=O)c1[nH]c2ccc(C)cc2c1NC(=O)CN1CCCCC1	i	i	i	i	i	i
Clc1ccc(-c2nc(NCCCN3CCOCC3)c3ccccc3n2)cc1	i	i	i	i	i	i
COc1ccc(Cn2c(=N)c(C(=O)NC3CCCCC3)cc3c(=O)n4ccccc4nc32)cc1	i	i	i	i	i	i
COc1cc(SC)ccc1C(=O)Nc1ccccc1	i	i	i	i	i	?
Cc1ccc(CNC(=O)C(=O)NCC2OCCN2S(=O)(=O)c2ccc(C)cc2)cc1 (stereo not given)	i	i	i	i	i	i
N/C(=N\OC(=O)c1cccc(Cn2cc(C(F)(F)F)ccc2=O)c1)c1ccc(Cl)cc1	i	i	i	i	i	i
NNc1nc2c(F)cccc2s1	i	i	i	i	i	i
COc1ccc(CCC(=O)OCc2csc(CC(=O)Nc3ccc(C)cc3)n2)cc1OC	0.9	i	i	i	i	i
O=C(c1ccccc1NS(=O)(=O)c1cccc2cccnc12)N1CCOCC1	i	i	i	i	i	i
Cc1onc(-c2ccccc2Cl)c1C(=O)Nc1cccc2cccnc12	i	355[may fluoresce violet]	?	i	16[may fluoresce violet]	?
COc1ccc(CCC(=O)NC2CCCc3ccccc32)cc1OC (stereo not given)	i	236.1[may fluoresce violet]	?	i	28.5[may fluoresce violet]	?

Source: PubChem BioAssay
